From PubChem
This is a sample that favours compounds with a hit; in the whole collection about 3.5% have one here.
MITF inh: MITF inhibitors, primary screen, biochemical, AlphaScreen, human. 650,000 tested, 0.91% active. Microphthalmia-associated transcription factor (Homo sapiens), O75030. AlphaScreen MITF homodimerization, bead proximity signal. inhibition, % at 2.6 µM; in the data active means inhibition above about 50%;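 further: 0% = vehicle wells with protein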
GPR151 activ: activators of human GPR151, primary screen, cell-based, PathHunter beta-arrestin, luminescence; G-protein coupled receptor 151 (Homo sapiens), Q8TDV0; PathHunter beta-arrestin GPR151 cells; activation, % at 11.2 µM; 650,000 tested, 1% active; AID 1508602, 2020; in the data active means activation above about 4.9%;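 further: 0% = median of compound wells and 100% = cells with positive control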
TEAD-YAP inh: TEAD-YAP interaction inhibition, primary screen, TEAD-YAP interaction inhibitor project, luminescence, HEK-TIYL cells; AID 1259422, 2018; TEAD-Gal4/YAP UAS-luciferase luminescence; 640,000 tested, 1.4% active; inhibition, % at 9.12 µM; in the data active means inhibition above about 32%;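 further: 0% = median of test compound wells and 100% = reference inhibitor wells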
FBW7 activator: FBW7 E3 ligase activators, primary screen, biochemical, AlphaScreen, human. normalized activity (activation), % at 26.1 µM. AlphaScreen FBW7–phospho-cyclin E peptide binding, activator screen. AID 1259310, 2017. 650,000 tested, 0.13% active; in the data active means normalized activity above about 1.9%;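 further: purified mutant Fbw7 with reduced substrate affinity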
Target sequence (Q969H0 whole entry, looked up): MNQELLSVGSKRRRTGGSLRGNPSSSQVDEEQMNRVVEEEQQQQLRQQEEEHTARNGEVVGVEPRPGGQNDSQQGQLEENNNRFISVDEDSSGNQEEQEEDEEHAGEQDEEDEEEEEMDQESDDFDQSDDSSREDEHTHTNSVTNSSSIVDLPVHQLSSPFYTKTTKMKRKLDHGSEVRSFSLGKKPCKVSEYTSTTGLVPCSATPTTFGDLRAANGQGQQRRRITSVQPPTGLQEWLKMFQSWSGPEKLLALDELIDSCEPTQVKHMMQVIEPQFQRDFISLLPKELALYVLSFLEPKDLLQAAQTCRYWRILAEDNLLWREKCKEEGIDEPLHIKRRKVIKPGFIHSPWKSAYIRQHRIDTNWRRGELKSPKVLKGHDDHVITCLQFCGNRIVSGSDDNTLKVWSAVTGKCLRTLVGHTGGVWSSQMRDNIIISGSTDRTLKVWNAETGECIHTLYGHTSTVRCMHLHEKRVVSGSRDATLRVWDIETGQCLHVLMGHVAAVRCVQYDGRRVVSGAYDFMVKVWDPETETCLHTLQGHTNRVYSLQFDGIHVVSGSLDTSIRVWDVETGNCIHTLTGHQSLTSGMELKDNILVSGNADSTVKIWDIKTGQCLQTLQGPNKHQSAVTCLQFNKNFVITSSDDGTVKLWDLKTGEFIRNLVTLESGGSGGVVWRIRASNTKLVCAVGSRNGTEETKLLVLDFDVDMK
Numbers without * were called inactive.

SMILES	MITF inh	GPR151 activ	TEAD-YAP inh	FBW7 activator
O=C(N/C(=C\c1ccccc1)C(=O)N1CCCCC1)c1cccc(Br)c1	11	1	-17	0
C/C(=N/NC(=O)c1ccccn1)c1cccc([N+](=O)[O-])c1	18	-3	-21	0
COc1ccc(N=C2NC(=O)/C(=C/c3c(OC)ccc4ccccc34)S2)cc1	-2	-1	36*	0
C(=C\c1nc2ccccc2o1)/c1ccc(-c2ccccc2)cc1	9	1	-11	0
O=C(Nc1nccs1)c1cn(-c2ccccc2)nc1-c1ccc(Br)cc1	5	-1	17	0
Cn1c(Nc2nc(NCc3nc4ccccc4[nH]3)c3ncn(-c4ccsc4)c3n2)nc2ccccc21	12	0	22	0
CC1(c2ccccc2)CC(C)(C)N2C(=O)/C(=C3\SC(=O)NC3=O)c3cccc1c32 (configuration not stated)	3	0	50*	0
NC(=O)c1cccc(-c2cnn3c(N4CCCCC4CCO)ccnc23)c1 (configuration not stated)	-15	1	-28	-1
Cc1cccc(NC(=O)CSc2nnc(C3CC3)n2C)c1	2	1	-1	0
COc1ccc(O)c(/C=N/NC(=S)Nc2cccnc2)c1	91*	-2	-11	0
NC(=O)C1(N2CCCCC2)CCN(CC(=O)Nc2ccc(F)c(Cl)c2)CC1	5	-1	-6	0
C/C(=N\N=C1/NC(=O)C(CC(=O)O)S1)c1ccc2ccccc2c1O (configuration not stated)	83*	4	-7	0
O=c1[nH]c2ccc(S(=O)(=O)Nc3ccccc3)cc2o1	-9	-1	-39	0
CN(C)c1ccc(NC(=S)Nc2ccccc2)cc1	-2	-2	-11	-1
CC(=O)Nc1cccc(-c2cc(=O)c3ccccc3o2)c1O	-5	-2	-47	0
c1ccc2[nH]c(CNc3nc(Nc4ccncn4)nc4c3ncn4-c3ccsc3)nc2c1	-1	-2	82*	0
CC(C)[C@@H](CO)Nc1ccc2ncc(-c3ccc(CO)cc3)n2n1	8	1	43*	0
COc1ccc(S(=O)(=O)Nc2ccccc2SC)cc1I	11	1	7	1
CCOc1ccc(-c2nc(-c3ccc[nH]3)cs2)cc1	9	2	7	0
CC(=O)c1cccc(-c2nc(NCc3cccnc3)c3ncn(C(C)C)c3n2)c1	3	4	59*	0
COc1ccc(-c2csc3ncnc(NCCO)c23)cc1	-2	2	38*	1
CN1CCN(c2ccccc2NC(=O)c2ccc([N+](=O)[O-])cc2Cl)CC1	21	-2	-8	1
CC1CC(=O)C(C(=N)CC2CC(=O)NC(=O)C2)=C(O)C1 (configuration not stated)	-3	-1	2	0
Cc1ccnc(NC(c2cccs2)c2ccc3cccnc3c2O)c1 (configuration not stated)	9	0	52*	-2
O=C(Nc1nnc(COc2ccccc2)o1)c1ccccc1	20	0	9	0
SMILES	MITF inh	GPR151 activ	TEAD-YAP inh	FBW7 activator
CCCC(=O)N(CC(=O)Nc1sc(C)c(C)c1C(N)=O)C1CCCC1	14	-1	2	0
COC(=O)Oc1ccc(C#N)cc1	-7	-1	-2	0
COc1ccccc1-c1c2cc(O)c(=O)cc-2oc2cc(O)c(O)cc12	104*	-1	8	0
Nc1ccc(S(=O)(=O)NCc2ccncc2)cc1	-8	0	1	1
O=C(CSCC(=O)Nc1ccccc1)N/N=C/c1c(O)ccc2ccccc12	-51	-2	74*	0
COc1ccccc1NC(=O)C(=O)N/N=C/c1ccc2c(c1)OCO2	-6	0	-2	0
O=C(N/N=C/c1ccc2ncccc2c1)c1ccco1	11	-9	41*	0
CCOc1cccc(/C=N/NC(=O)c2cccnc2)c1O	70*	0	15	0
C#CC(O)(c1ccc(OC)cc1)c1ccc(OC)c2ccccc12 (configuration not stated)	0	0	56*	0
COc1ccc(OC)c(/C=C2/N=C(c3cccc([N+](=O)[O-])c3)OC2=O)c1	15	1	3	1.9*
O=C(Nc1ccc(N2CCCCC2)cc1)c1ccc(Br)o1	25	-8	49*	0
COc1ccc(CNC(=O)C2CC(c3ccccc3OC)=NO2)cc1 (configuration not stated)	-1	-1	48*	0
Cc1ccc(-n2ncc3c(NC4CCCC4)ncnc32)cc1	-8	-1	37*	0
O=[N+]([O-])c1ccc(CN2CCN(c3cccc(Cl)c3)CC2)o1	21	1	5	0
CCN(CC)CCCNCC(=O)Nc1nc(C)cs1	15	-5	95*	0
COc1ccc(/C=C(/NC(=O)c2ccccc2)C(=O)N2CC(C)OC(C)C2)cc1 (configuration not stated)	21	0	7	0
Cc1cc(=O)[nH]c2nnc(SCC(=O)NCc3ccc4c(c3)OCO4)n12	13	-2	8	1
COC(=O)CCNc1ncnc2scc(-c3ccc(C)cc3)c12	1	3	36*	0
CNC(=O)c1ccccc1Nc1cc(NC(=O)CCc2ccccc2)ncc1C(F)(F)F	-3	-2	64*	0
O=C(O)c1cccnc1Nc1ccc([N+](=O)[O-])cc1	21	-6	36*	0
CCC1=NN2C(=N)/C(=C/c3cc(Br)c(OCCOc4ccc(Br)cc4)c(OC)c3)C(=O)N=C2S1	2	2	-16	0
COc1ccc(C2CC(=O)C3=C(C2)NC(C)=C(C(=O)OC2CCCCC2)C3c2cccc([N+](=O)[O-])c2)cc1OC (configuration not stated)	11	-1	35*	0
CCN(CC)S(=O)(=O)c1cccc(C(=O)Oc2cccc(NC(=O)c3cccc(OC)c3)c2)c1	-2	-4	26	0
O=C1CCCN1CCC1CCCCN1Cc1nc(-c2ccccn2)no1 (configuration not stated)	3	-1	2	0
COC(=O)c1ccc(NS(=O)(=O)c2ccc(NC(N)=O)cc2)cc1	19	-1	8	0
SMILES	MITF inh	GPR151 activ	TEAD-YAP inh	FBW7 activator
CC(C)C(=O)NC(c1ccc([N+](=O)[O-])cc1)c1ccc2cccnc2c1O (configuration not stated)	35	-2	81*	-1
CC(C)[C@@H](CO)Nc1ccc2ncc(-c3ccco3)n2n1	-9	0	53*	0
CCCCOc1ccc(CSCCN)cc1	3	-1	46*	0
COCCCNC(=O)Cc1cn(C)c2ccccc12	-8	0	-5	0
COc1ccccc1NC(=O)C1=C(C)NC(SCC(=O)Nc2ccccc2)=C(C#N)C1c1ccco1 (configuration not stated)	11	1	3	0
Cc1ccc(Nc2nc(-c3ccccn3)cs2)cc1	-5	-4	55*	-1
